{"source": "PubChem BioAssay (NCATS)", "note": "Inconclusive results are not listed. Active and inactive are the calls of the source. The call rests on the fitted dose curve; in most records, active means well fitted inhibition curve with a large enough effect; inconclusive means small, poorly fitted or top-dose-only effect; inactive means flat fitted curve, though single readings scatter. On the % scale 0 is the no-effect control and ±100 the full control effect; potency means the concentration at half of the fitted maximal effect.", "data": [{"molecular_target": "Voltage-gated inwardly rectifying potassium channel KCNH2 (Homo sapiens) (UniProt Q12809)", "sequence (Q12809 whole entry, looked up)": "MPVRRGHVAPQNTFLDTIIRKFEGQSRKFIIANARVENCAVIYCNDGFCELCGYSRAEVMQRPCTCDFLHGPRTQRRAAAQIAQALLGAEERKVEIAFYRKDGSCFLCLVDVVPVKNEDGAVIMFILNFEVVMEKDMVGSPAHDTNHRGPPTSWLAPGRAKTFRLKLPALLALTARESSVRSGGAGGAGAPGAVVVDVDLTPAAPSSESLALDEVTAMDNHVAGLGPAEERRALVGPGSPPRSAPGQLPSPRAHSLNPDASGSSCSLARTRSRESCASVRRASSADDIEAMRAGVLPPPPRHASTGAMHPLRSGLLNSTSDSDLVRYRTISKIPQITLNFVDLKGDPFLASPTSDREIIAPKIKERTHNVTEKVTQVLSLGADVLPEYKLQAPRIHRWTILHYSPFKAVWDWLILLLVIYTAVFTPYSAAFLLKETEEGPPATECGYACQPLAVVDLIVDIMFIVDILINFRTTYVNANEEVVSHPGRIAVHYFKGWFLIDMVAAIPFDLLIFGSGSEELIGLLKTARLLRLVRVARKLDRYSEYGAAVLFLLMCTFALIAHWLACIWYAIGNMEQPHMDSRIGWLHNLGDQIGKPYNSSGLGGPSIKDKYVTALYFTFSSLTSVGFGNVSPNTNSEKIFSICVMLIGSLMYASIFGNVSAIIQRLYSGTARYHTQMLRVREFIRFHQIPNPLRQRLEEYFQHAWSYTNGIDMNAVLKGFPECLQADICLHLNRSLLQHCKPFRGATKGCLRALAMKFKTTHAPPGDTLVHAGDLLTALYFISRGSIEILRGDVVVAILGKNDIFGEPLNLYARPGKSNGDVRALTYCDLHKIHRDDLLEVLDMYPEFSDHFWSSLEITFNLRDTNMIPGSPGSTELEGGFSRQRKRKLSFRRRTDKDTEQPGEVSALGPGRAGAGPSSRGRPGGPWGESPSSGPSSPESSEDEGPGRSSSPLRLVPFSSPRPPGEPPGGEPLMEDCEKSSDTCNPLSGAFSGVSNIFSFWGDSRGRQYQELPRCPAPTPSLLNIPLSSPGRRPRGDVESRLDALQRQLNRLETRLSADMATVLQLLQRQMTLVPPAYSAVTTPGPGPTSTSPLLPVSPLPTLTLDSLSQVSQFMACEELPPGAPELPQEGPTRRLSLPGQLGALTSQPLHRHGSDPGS", "assay": "qHTS Assay for Small Molecule Inhibitors of the Human hERG Channel Activity (AID 588834);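 further: lower thallium flux fluorescence means stronger hERG block; nearly all actives have a fitted effect of over 50% in size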; on activity change, negative = inhibition: top concentration of the series differs between compounds", "settings": "U2OS BacMam hERG, FluxOR thallium flux fluorescence; series mostly up to 46.1 µM; activity change, negative = inhibition: at the top concentration", "outline": "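Thallium-flux (FluxOR) read-out on FDSS: fluorescence read 10 s before and 2 min after stimulation buffer. hERG-BacMam-transduced U2OS cells, compound exposure about 10 min. AC50 by standard Hill equation.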", "values": [{"compound": "CC(=O)Oc1cc(C)c(OC(C)=O)c2ccccc12", "activity change, negative = inhibition": "8.33% (inactive)"}, {"compound": "Nc1c(N=Nc2ccc(-c3ccc(N=Nc4cc(S(=O)(=O)O)c5ccccc5c4N)cc3)cc2)cc(S(=O)(=O)O)c2ccccc12", "activity change, negative = inhibition": "4.38% (inactive)"}, {"compound": "CCOC(=O)C1=C(C)NC(C)=C(C(=O)OCC)C1c1ccccc1C=CC(=O)OC(C)(C)C", "activity change, negative = inhibition": "-25.1% (inactive)"}, {"compound": "O=S(=O)(O)c1ccc2c(N=Nc3ccc(S(=O)(=O)O)c4ccccc34)c(O)c(S(=O)(=O)O)cc2c1", "activity change, negative = inhibition": "28.4% (inactive)"}, {"compound": "O=C(O)c1cc(O)c2c(c1)[O][Bi][O]2", "activity change, negative = inhibition": "12.6% (inactive)"}, {"compound": "Nc1ncnc2c1ncn2[C@@H]1O[C@H](COP(=O)(O)OP(=O)(O)OP(=O)(O)O)[C@@H](O)[C@H]1O", "activity change, negative = inhibition": "-2% (inactive)"}, {"compound": "CC(NNC(=O)c1ccccc1)c1ccccc1", "note": "(configuration not stated)", "activity change, negative = inhibition": "29.5% (inactive)"}, {"compound": "CC(C)N=c1cc2n(-c3ccc(Cl)cc3)c3ccccc3nc-2cc1Nc1ccc(Cl)cc1", "Potency": "7.08 µM (active)"}, {"compound": "CC(Cc1ccc(O)c(O)c1)C(C)Cc1ccc(O)c(O)c1", "note": "(configuration not stated)", "activity change, negative = inhibition": "4.16% (inactive)"}, {"compound": "C=CCSSSCC=C", "activity change, negative = inhibition": "8.49% (inactive)"}, {"compound": "O=C(O)c1cc(=O)c2c3nc4ccccc4oc-3cc(=O)c2[nH]1", "activity change, negative = inhibition": "12.3% (inactive)"}, {"compound": "CO[C@H]1C[C@@H]2CC[C@@H](C)[C@@](O)(O2)C(=O)C(=O)N2CCCC[C@H]2C(=O)O[C@H]([C@H](C)C[C@@H]2CC[C@@H](OCCO)[C@H](OC)C2)CC(=O)[C@H](C)/C=C(\\C)[C@@H](O)[C@@H](OC)C(=O)[C@H](C)C[C@H](C)/C=C/C=C/C=C/1C", "activity change, negative = inhibition": "-4.51% (inactive)"}, {"compound": "O=C(Nc1cccc(C(F)(F)F)c1)c1cc(Br)cc(Br)c1O", "activity change, negative = inhibition": "26.8% (inactive)"}, {"compound": "CC[C@@]1(O)C(=O)OCc2c1cc1n(c2=O)Cc2cc3c([N+](=O)[O-])cccc3nc2-1", "activity change, negative = inhibition": "-18.2% (inactive)"}, {"compound": "CCN(CC)CCOc1ccc(-c2nc3cc(Cl)ccc3s2)cc1", "Potency": "5.01 µM (active)"}, {"compound": "CO[C@H](C(=O)[C@@H](O)[C@@H](C)O)C1Cc2cc3cc(O[C@H]4C[C@@H](O[C@H]5C[C@@H](O)[C@H](O)[C@@H](C)O5)[C@@H](O)[C@@H](C)O4)c(C)c(O)c3c(O)c2C(=O)[C@H]1O[C@H]1C[C@@H](O[C@H]2C[C@@H](O[C@H]3C[C@](C)(O)[C@H](O)[C@@H](C)O3)[C@H](O)[C@@H](C)O2)[C@H](O)[C@@H](C)O1", "note": "(some centres not stated)", "activity change, negative = inhibition": "-26.1% (inactive)"}, {"compound": "O=S(=O)(O)c1cc(O)c2c(N=Nc3ccc(Nc4ccccc4)c4c(S(=O)(=O)O)cccc34)cc(S(=O)(=O)O)cc2c1", "activity change, negative = inhibition": "3.68% (inactive)"}]}]}
